In PubChem BioAssay (NCATS):
Inconclusive results are not listed. Activity calls are given as the source filed them. Unless noted, calls come from the whole dose curve; as a rule, active = well fitted curve in the direction sought with a large enough effect; inconclusive = small, poorly fitted or top-dose-only effect, or another doubt; inactive = no such curve, though single readings can be large; an effect the other way counts as inactive or inconclusive.

Assays:
[1] = Cell Viability - BJ (AID 421; calls by dose curve;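 note: potency is the fitted concentration of half-maximal effect; cells exposed to compound for 40 hours at 37 °C before readout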); conditions: BJ fibroblast viability, qHTS
Procedure, shortened: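 Normal human BJ foreskin fibroblasts, 1500/well in complete medium, treated 40 hr at 37 °C. Cellular ATP by CellTiter-Glo luminescence; normalized to DMSO and 100 uM tamoxifen, AC50 from Hill fit.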

[2] = Cell Viability - SK-N-SH (AID 435; calls by dose curve; note: potency is the fitted concentration of half-maximal effect); conditions: SK-N-SH neuroblastoma cell viability qHTS
Procedure, shortened: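 qHTS cytotoxicity: CellTiter-Glo ATP luminescence after 40 h compound exposure of human neuroblastoma SK-N-SH cells at 37 °C. AC50 derived by Hill-equation fitting, with DMSO as basal and 100 uM tamoxifen as full inhibition.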

[3] = biological target: Mitogen-activated protein kinase 10 (Mus musculus) (UniProt Q61831); experiment: JNK3 AlphaScreen Assay (AID 530; active = well fitted curve in either direction with a large enough effect, not every such curve was filed as active;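 note: kinase came from lysate of stimulated human HepG2 cells; signal reports phosphorylation of biotinylated GST-cJun 1-79 at Ser73 with 10 µM ATP; % is set by controls: 0 for no effect and ±100 for the full control effect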)
Procedure, shortened: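 Pre-activated (IL-1β/TNFα) JNK3 in HepG2 lysates phosphorylates biotin-GST-cJun(1-79), 10 uM ATP; anti-phospho-cJun(Ser73) AlphaScreen read at room temperature, pH 7.6 Tris buffer. Compounds pre-incubated 15 min as titrations.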

[4] = Cell Viability - N2a (AID 540); conditions: N2a mouse neuroblastoma cell viability; activity change, negative = cytotoxicity: at 92.2 µM (top of the series); note: nearly all actives have a fitted effect of over 45% in size; note: potency is the fitted concentration of half-maximal effect;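 for activity change, negative = cytotoxicity: plate controls were DMSO alone for no effect and tamoxifen control for full effect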
Procedure, shortened: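 Mouse neuroblastoma N2a cells, 1500/well, exposed to compounds 40 h at 37 °C in complete medium. Viability measured as cellular ATP by CellTiter-Glo luminescence; AC50 from Hill fits of concentration-response.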

[5] = Cell Viability - SH-SY5Y (AID 544); conditions: SH-SY5Y neuroblastoma cell viability; viability change, negative = cytotoxic: at 92.2 µM (top of the series); note: nearly all actives have a fitted effect of over 55% in size; note: potency is the fitted concentration of half-maximal effect;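 for viability change, negative = cytotoxic: 0% = DMSO alone and -100% = 100 µM tamoxifen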
Procedure, shortened: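 SH-SY5Y human neuroblastoma cells (1500/well) incubated 5 h, then compound-treated 40 h at 37 °C in complete medium. Viability read as intracellular ATP by CellTiter-Glo luminescence after 20 min; AC50 from Hill-equation fits of qHTS concentration-response.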

[6] = Cell Viability - Renal Proximal Tubule (AID 545); conditions: renal proximal tubule cells viability, primary cells of rat origin; activity change, negative = cytotoxicity: at 91.7 µM (top of the series); note: nearly all actives have a fitted effect of over 40% in size; note: potency is the fitted concentration of half-maximal effect;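 for activity change, negative = cytotoxicity: 0% = DMSO only and -100% = 100 µM tamoxifen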
Procedure, shortened: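 Viability taken as intracellular ATP (CellTiter-Glo luminescence) after 40 hr, 37 °C compound treatment of primary proximal tubule cells from rat kidney, 1000 cells/well; Hill-equation fits of qHTS concentration-response data gave AC50.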

[7] = Cellular Toxicity (caspase-3) HepG2 (AID 654); note: potency is the fitted concentration of half-maximal effect;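 for caspase-3 activation: cells exposed to compound for 16 hours before reading; 0% = DMSO alone and 100% = caspase signal from 100 µM tamoxifen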
Procedure, shortened: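 HepG2 cells (1500/well) were treated 16 h at 37 °C in complete medium, then caspase 3/7 activity was read by Caspase-Glo luminescence. Data were normalized to DMSO and 100 uM tamoxifen; AC50 came from Hill-equation fits of qHTS concentration-response.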

[8] = Cellular Toxicity (caspase-3) N2a (AID 665); conditions: Potency: caspase-3 activation;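 note: compound exposure lasted 16 h at 37 °C before readout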
Procedure, shortened: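 Mouse N2a neuroblastoma cells, 1500 per well, treated 16 h at 37 °C in complete medium; caspase-3/7 activity by Caspase-Glo luminescence after 1 h. Normalized to DMSO and 10 uM staurosporine; AC50 from Hill fits.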

[9] = Cellular Toxicity (caspase-3) Renal Proximal Tubule (AID 667);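 note: cells exposed to compound for 16 hours at 37 °C before detection; 0% = DMSO basal and 100% = 10 µM staurosporine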
Procedure, shortened: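 Caspase 3/7 activation measured by luminescent aminoluciferin release in primary rat proximal tubule cells after 16 hr compound exposure at 37 °C. AC50 from Hill-fitted concentration-response, scaled between DMSO and 10 uM staurosporine.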

[10] = biological target: Peroxisome proliferator-activated receptor alpha (Homo sapiens) (UniProt Q07869); experiment: qHTS assay for small molecule agonists of the peroxisome proliferator-activated receptor alpha (PPARalpha) signaling pathway (AID 651778); conditions: PathHunter PPARalpha complementation, chemiluminescence, 6 h; max response: hits give high values; note: % of control where 0% means no effect
Peroxisome proliferator-activated receptor alpha (Homo sapiens), sequence (Q07869 whole entry, looked up, the tested form may be a part): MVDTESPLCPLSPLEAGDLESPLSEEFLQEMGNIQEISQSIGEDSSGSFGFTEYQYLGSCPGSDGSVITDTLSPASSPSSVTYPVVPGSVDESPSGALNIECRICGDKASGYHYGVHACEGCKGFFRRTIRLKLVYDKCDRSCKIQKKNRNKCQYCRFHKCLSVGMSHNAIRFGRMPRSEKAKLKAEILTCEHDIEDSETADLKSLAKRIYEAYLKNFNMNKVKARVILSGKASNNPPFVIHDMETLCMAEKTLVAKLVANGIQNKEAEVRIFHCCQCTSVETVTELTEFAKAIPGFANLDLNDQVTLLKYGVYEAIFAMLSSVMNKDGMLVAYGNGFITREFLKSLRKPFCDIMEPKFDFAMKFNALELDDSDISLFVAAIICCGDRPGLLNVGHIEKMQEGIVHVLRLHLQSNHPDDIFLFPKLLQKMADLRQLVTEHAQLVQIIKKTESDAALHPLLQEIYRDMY
Procedure, shortened: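 Enzyme-fragment complementation assay in which ligand-bound PPARalpha translocates and forms an active enzyme that generates chemiluminescence. Cells were plated overnight, exposed to compound for 6 hr at 37 C, and then given detection reagent for 60 min at room temperature.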

[11] = qHTS assay for cell viability of the p53RE-bla HCT-116 cell line (AID 743292); note: nearly all actives have a fitted effect of over 55% in size; note: potency is the fitted concentration of half-maximal effect; for activity change, negative = cytotoxicity: % is set by controls: 0 for no effect and ±100 for the full control effect
Procedure, shortened: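 Compound-exposed HCT-116 (p53RE-bla) cells, 4,000 per well, were kept 16 h at 37 C following a 5 h preincubation. Cell number was estimated from total ATP by CellTiter-Glo luminescence read after 30 min at room temperature.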

[12] = Cellular Toxicity (caspase-3) HUV-EC-C (AID 656);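 note: 0% = DMSO basal and 100% = 100 µM tamoxifen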
Procedure, shortened: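 Luminescent Caspase-Glo 3/7 readout after 16 h, 37 °C compound exposure of HUV-EC-C endothelial cells, 1000 per well, complete medium. AC50 derived by Hill fitting, with DMSO as baseline and 100 uM tamoxifen as full activation.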

[13] = qHTS assay for cell viability of HEK293 cells (AID 743288); conditions: ATP luminescence (CellTiter-Glo), 18 h; max response: hits give low values; note: % is set by controls: 0 for no effect and ±100 for the full control effect; nearly all actives have a fitted effect of over 50% in size
Procedure, shortened: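 Total intracellular ATP, measured with a luciferase-coupled reagent, indicates the number of viable HEK293 cells. Exposure to test chemicals lasts 18 h at 37 C in 1,536-well format at 2,000 cells/well.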

[14] = biological target: Cytochrome P450 1A2 (Homo sapiens) (UniProt P05177); experiment: p450-cyp1a2 (AID 410; calls by dose curve; note: potency is the fitted concentration of half-maximal effect)
Cytochrome P450 1A2 (Homo sapiens), sequence (P05177 whole entry, looked up): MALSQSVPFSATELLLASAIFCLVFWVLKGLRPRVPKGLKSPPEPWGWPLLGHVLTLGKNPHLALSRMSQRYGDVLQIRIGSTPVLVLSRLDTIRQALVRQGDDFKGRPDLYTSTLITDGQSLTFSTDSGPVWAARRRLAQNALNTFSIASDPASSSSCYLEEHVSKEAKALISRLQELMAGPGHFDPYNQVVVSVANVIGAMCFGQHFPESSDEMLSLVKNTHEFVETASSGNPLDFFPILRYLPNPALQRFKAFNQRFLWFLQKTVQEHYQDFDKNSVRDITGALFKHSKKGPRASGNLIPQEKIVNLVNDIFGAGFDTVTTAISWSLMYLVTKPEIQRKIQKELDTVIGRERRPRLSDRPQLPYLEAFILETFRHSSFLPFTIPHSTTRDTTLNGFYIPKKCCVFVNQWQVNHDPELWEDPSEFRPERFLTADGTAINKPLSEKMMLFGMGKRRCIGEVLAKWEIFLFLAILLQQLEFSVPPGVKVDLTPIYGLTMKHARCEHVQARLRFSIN
Procedure, shortened: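 20nM CYP1A2 with 100uM Luciferin-ME (at Km) in 100mM KPO4; compound preincubated 10 min, NADPH regeneration added, 60 min at room temperature. Luciferin quantified by luminescence after detection reagent; normalized to 57 uM furafylline.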

[15] = biological target: Cytochrome P450 2C19 (Homo sapiens) (UniProt P33261); experiment: qHTS Assay for Inhibitors and Substrates of Cytochrome P450 2C19 (AID 899); note: potency is the fitted concentration of half-maximal effect; nearly all actives have a fitted effect of over 60% in size
Cytochrome P450 2C19 (Homo sapiens), sequence (P33261 whole entry, looked up): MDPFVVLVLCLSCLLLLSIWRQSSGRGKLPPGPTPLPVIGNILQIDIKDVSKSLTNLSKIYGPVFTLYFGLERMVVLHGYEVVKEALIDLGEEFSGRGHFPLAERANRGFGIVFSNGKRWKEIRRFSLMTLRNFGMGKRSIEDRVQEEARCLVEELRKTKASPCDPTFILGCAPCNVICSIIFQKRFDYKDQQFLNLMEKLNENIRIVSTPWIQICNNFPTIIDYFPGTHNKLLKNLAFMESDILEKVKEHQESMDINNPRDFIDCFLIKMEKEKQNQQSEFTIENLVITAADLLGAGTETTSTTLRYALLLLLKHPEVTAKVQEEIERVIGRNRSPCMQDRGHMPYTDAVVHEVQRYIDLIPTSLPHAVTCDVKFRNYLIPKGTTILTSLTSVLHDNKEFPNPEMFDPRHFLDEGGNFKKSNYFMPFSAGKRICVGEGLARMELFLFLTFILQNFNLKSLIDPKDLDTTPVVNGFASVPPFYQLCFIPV
Procedure, shortened: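 5 nM human CYP2C19 with 10uM Luciferin-H EGE (at KM) in 50mM KPO4, compound preincubated 10 min at 37C, then NADPH regeneration for 60 min at 37C. Luciferin read by luminescence after detection reagent; normalized to 57uM ketoconazole as full inhibition.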

[16] = NFAT Signaling Pathway (AID 444; active = well fitted curve in either direction with a large enough effect, not every such curve was filed as active;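 note: carbachol stimulus at about its EC50 of 1 µM final; % is set by controls: 0 for no effect and ±100 for the full control effect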); conditions: Jurkat NFAT-bla M1, carbachol, beta-lactamase ratio, 5 h; at 17.2 µM (top of the series) unless noted
Procedure, shortened: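 Jurkat cells with NFAT-driven β-lactamase reporter and co-expressed M1 receptor, stimulated with carbachol (final 1 uM, ~EC50), compound titration, 5 h at 37 °C. CCF4 loaded 1 h at RT; 460/530 nm ratio gave %activity and AC50.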

[17] = Stat Signaling Pathway (AID 446; active = well fitted curve in either direction with a large enough effect, not every such curve was filed as active;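 note: ME-180 cervical cancer cells given 40 pM IL-6 alongside compound; SIE-controlled beta-lactamase reporter measured as 460/530 nm FRET emission ratio; % is set by controls: 0 for no effect and ±100 for the full control effect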); conditions: ME-180 SIE beta-lactamase reporter, IL-6 stimulated, 5 h; at 17.2 µM (top of the series) unless noted
Procedure, shortened: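 ME-180 cells carrying a SIE-driven beta-lactamase reporter are stimulated with 40 pM IL-6 for 5 h at 37C in the presence of compound. The 460/530 nm FRET substrate ratio is read after 2.5 h at RT. Data are normalised to 300 pM IL-6 and to 125 nM JAK inhibitor controls.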

[18] = biological target: Glucocorticoid receptor (Homo sapiens) (UniProt P04150); experiment: GR-GFP Redistribution (AID 450;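 active = compounds whose dose series gives a full or clear partial fitted curve of increased nuclear translocation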; note: potency is the fitted concentration of half-maximal effect)
Glucocorticoid receptor (Homo sapiens), sequence (P04150 whole entry, looked up): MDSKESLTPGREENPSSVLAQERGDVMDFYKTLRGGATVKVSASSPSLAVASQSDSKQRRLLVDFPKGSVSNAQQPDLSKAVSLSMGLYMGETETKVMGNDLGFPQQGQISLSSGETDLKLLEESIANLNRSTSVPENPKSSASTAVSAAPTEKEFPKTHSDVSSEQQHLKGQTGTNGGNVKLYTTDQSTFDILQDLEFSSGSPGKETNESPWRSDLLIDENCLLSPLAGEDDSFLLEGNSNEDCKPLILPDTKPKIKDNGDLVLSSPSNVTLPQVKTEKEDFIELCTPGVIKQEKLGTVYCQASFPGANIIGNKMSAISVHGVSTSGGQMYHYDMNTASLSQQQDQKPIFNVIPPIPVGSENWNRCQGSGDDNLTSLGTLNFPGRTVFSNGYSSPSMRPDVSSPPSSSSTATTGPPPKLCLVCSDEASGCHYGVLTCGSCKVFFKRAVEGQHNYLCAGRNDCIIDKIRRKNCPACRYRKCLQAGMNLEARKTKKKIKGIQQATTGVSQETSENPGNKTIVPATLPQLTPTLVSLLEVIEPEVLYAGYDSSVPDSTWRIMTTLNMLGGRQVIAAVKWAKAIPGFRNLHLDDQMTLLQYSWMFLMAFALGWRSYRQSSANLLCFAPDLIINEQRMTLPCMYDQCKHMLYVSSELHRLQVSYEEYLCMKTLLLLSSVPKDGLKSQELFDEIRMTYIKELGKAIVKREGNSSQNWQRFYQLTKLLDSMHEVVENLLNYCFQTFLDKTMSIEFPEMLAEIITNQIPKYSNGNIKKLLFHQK

[19] = biological target: Cytochrome P450 3A4 (Homo sapiens) (UniProt P08684); experiment: qHTS Assay for Activators of Cytochrome P450 3A4 (AID 885); note: nearly all actives have a fitted effect of over 65% in size
Cytochrome P450 3A4 (Homo sapiens), sequence (P08684 whole entry, looked up): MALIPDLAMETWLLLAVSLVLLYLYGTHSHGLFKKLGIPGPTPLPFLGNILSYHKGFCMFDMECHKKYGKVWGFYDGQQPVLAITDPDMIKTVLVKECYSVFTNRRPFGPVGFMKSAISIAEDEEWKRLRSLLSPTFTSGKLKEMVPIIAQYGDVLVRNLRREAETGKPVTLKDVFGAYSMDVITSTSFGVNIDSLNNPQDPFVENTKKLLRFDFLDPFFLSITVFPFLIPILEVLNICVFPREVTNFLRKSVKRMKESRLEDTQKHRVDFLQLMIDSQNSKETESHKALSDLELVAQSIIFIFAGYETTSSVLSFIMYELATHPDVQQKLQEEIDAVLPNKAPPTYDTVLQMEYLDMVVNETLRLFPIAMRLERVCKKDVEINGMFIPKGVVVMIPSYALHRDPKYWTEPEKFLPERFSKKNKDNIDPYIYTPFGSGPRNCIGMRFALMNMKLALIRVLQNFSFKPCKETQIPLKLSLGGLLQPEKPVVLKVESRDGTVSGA
Procedure, shortened: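 Human CYP3A4 (20 nM) with Luciferin-PPXE at 25 uM (its KM) in 200 mM KPO4; 10 min compound preincubation, then NADPH regeneration and 60 min reaction at RT. Luciferin read by luminescence; normalized to 57 uM ketoconazole full inhibition.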

CC/C(=C(\c1ccccc1)c1ccc(OCCN(C)C)cc1)c1ccc(O)cc1
active: Potency [1] 45.1 µM | Potency [2] 34.3 µM | Potency [4] 31.6 µM | Potency [5] 31.6 µM | activity change, negative = cytotoxicity [6] -109% | Potency [7] 50.1 µM | Potency [11] 70.8 µM
inactive: Potency [3] | Potency [8] | outcome [9] | max response [10] -3.76%

CCCCCC/C(C=O)=C\c1ccccc1
inactive: Potency [1] > 92 µM | Potency [2] > 92 µM | Potency [3] | Potency [4] | Potency [5] | Potency [6] | Potency [7] | Potency [12] | Potency [8] | outcome [9] | max response [10] -1.11% | max response [13] -1.93% | Potency [11]

CCCC/C=C/C(NC(=O)c1ccccc1)c1ccccc1 (centres undefined)
active: Potency [14] 3.98 µM | Potency [15] 7.94 µM

CCCSC1=C(C#N)C(c2ccc(OC)cc2)C2=C(CC(C)(C)CC2=O)N1 (centres undefined)
inactive: activity change, negative = inhibition [16] -24.7% | activity, negative = inhibition [17] -13% | Potency [18] > 20.6 µM

CN(C)c1ccc(C2(c3ccc(N(C)C)cc3)OC(=O)c3cc(N(C)C)ccc32)cc1
inactive: Potency [1] > 92 µM | Potency [2] > 92 µM | Potency [4] | Potency [5] | Potency [6] | Potency [7] | Potency [12] | Potency [8] | outcome [9] | Potency [19] | max response [10] -2.57% | max response [13] -3.92% | Potency [11]

CCN1CCc2c(C#N)c(N3CCCCC3)nc(N3CCOCC3)c2C1
inactive: activity change, negative = inhibition [16] -1.02% | activity, negative = inhibition [17] 18.4% | Potency [18] > 20.6 µM

Oc1ccc2cc(SSc3ccc4cc(O)ccc4c3)ccc2c1
inactive: Potency [7] | Potency [12] | Potency [8] | outcome [9] | Potency [19] | max response [10] -7.41% | max response [13] -14.6% | Potency [11]
active: Potency [1] 49.1 µM | Potency [2] 42.5 µM | activity change, negative = cytotoxicity [4] -111% | viability change, negative = cytotoxic [5] -101% | activity change, negative = cytotoxicity [6] -82.8%

C/C=C1\C(=O)C[C@H]2[C@@H]3CCC4=CC(=O)CC[C@]4(C)[C@H]3CC[C@]12C
active: activity change, negative = cytotoxicity [4] -114% | viability change, negative = cytotoxic [5] -80.2%
inactive: Potency [1] > 92 µM | Potency [3] | Potency [7] | Potency [12] | Potency [8] | outcome [9] | max response [10] -3.35% | Potency [11]

Cc1ccc(Cn2ncc3c(N4CCN(c5ccc(C)cc5)CC4)ncnc32)cc1
inactive: activity change, negative = inhibition [16] -24.6% | activity, negative = inhibition [17] -13.5% | Potency [18] > 20.6 µM

C=C(C)c1ccccc1
inactive: Potency [1] > 92 µM | Potency [2] > 92 µM | Potency [4] | Potency [5] | Potency [6] | Potency [7] | Potency [12] | Potency [8] | outcome [9] | max response [10] -0.0788% | max response [13] 1.22% | Potency [11]

Cc1nc2oc(C(=O)c3ccc(Br)cc3)c(N)c2c2c1COC(C)(C)C2
inactive: activity change, negative = inhibition [16] 27.3% | activity, negative = inhibition [17] 0.926% | Potency [18] > 20.6 µM

O=C1OC(O)C(C(Cl)Cl)=C1Cl (centres undefined)
inactive: Potency [3] | Potency [7] | Potency [12] | outcome [9] | max response [10] -7.18% | max response [13] -27.5%
active: Potency [1] 41.2 µM | Potency [2] 30.2 µM | activity change, negative = cytotoxicity [4] -101% | Potency [5] 15.8 µM | Potency [6] 31.6 µM

CO[C@H]1/C=C/O[C@@]2(C)Oc3c(C)c(O)c4c(O)c(c5c(c4c3C2=O)NC2(CCN(CC(C)C)CC2)N=5)=NC(=O)/C(C)=C\C=C\[C@H](C)[C@H](O)[C@@H](C)[C@@H](O)[C@@H](C)[C@H](OC(C)=O)[C@@H]1C
inactive: Potency [1] > 92 µM | Potency [2] > 92 µM | Potency [4] | Potency [7] | Potency [12] | Potency [8] | outcome [9] | Potency [19] | max response [10] -2.63% | max response [13] -15.3% | Potency [11]

Brc1cccc(-c2cnc3n2CCCCC3)c1
inactive: activity, negative = inhibition [17] -10.7% | Potency [18] > 20.6 µM
active: activity change, negative = inhibition [16] -87.3%

O=C(OCC(COC(=O)c1ccccc1)(COC(=O)c1ccccc1)COC(=O)c1ccccc1)c1ccccc1
inactive: Potency [1] > 92 µM | Potency [2] > 92 µM | Potency [3] | Potency [4] | Potency [5] | Potency [6] | Potency [7] | Potency [12] | Potency [8] | outcome [9] | max response [10] -8.1% | max response [13] -3% | Potency [11]
